# High-throughput results: PubChem BioAssay, National Center for Advancing Translational Sciences (NCATS)
# In the library only some 5.3% were active in any assay of this set; here they are far more common.
# VACV Venus inh: inhibitors of vaccinia virus (Venus reporter) | Vaccinia virus Venus reporter expression, fluorescence | Potency, µM (highest dose often 36.5 µM), without a hit: at the top dose activity change, negative = inhibition, actives largely listed as inhibitors | 0.46% of 330,000 active; calls by dose curve; tested in A549 cells; note: nearly all actives have a fitted effect of over 30% in size
# Marburg entry inh: inhibitors of Marburg virus binding or cell entry; Marburg virus pseudotyped entry inhibition, cell reporter; Potency, µM (series often up to 37.8 µM), for inactives: top-dose activity change, negative = inhibition, most hits filed as inhibitors; 1.8% of 300,000 active; calls by dose curve; tested in HEK293 cells
# Lassa entry inh: Lassa virus entry inhibition; Lassa virus pseudotype entry inhibition, cell reporter; Potency, µM (titrated, usually from 37.9 µM), for inactives: at the highest dose activity change, negative = inhibition, actives largely listed as inhibitors; 1.2% of 300,000 active; AID 540256; calls by dose curve; tested in HEK293 cells; note: nearly all actives have a fitted effect of over 50% in size
# FMDV inh: antivirals against foot and mouth disease virus | FMDV antiviral cell-based qHTS | Potency, µM (doses to about 57.9 µM), without a hit: top-dose activity change, negative = inhibition, actives largely listed as inhibitors | 1.2% of 410,000 active | AID 1159524; calls by dose curve; tested in HEK293T cells; note: read-out not given here; nearly all actives have a fitted effect of over 45% in size
# Vaccinia mCherry: vaccinia inhibition (mCherry reporter). Potency, µM (series often up to 36.5 µM), for inactives: at the top dose activity change, negative = inhibition, actives largely listed as inhibitors. Vaccinia virus mCherry reporter infection, fluorescence. 0.63% of 310,000 active; calls by dose curve; tested in A549 cells; note: nearly all actives have a fitted effect of over 35% in size
# HCV inh: HCV inhibition; Huh7.5.1 HCVcc-Cre infection, luciferase reporter, 44 h; Potency, µM (top dose mostly 41.8 µM), for the others: at the top dose activity change, negative = inhibition, hits mostly inhibitors; 3.4% of 340,000 active; active = well fitted inhibition curve with a large enough effect; inconclusive = small, poorly fitted or top-dose-only effect, or another doubt; inactive = no such curve, though single readings can be large or run the other way
#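 HCVcc-Cre virus at an moi near 0.5 was added right after compound to cells cultured 4 h from seeding (1,000 cells/well). Luciferase activity was determined 44 h later, 15 min after substrate addition at RT.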
# * hit, by the source's call; i = inactive; ? = inconclusive; · = no result given; ! = not confirmed by another sample; [ ] = remark or other dose. % is set by controls: 0 for no effect and ±100 for the full control effect; potency is the fitted concentration of half-maximal effect.
SMILES,VACV Venus inh,Marburg entry inh,Lassa entry inh,FMDV inh,Vaccinia mCherry,HCV inh
C[n+]1c2n(c3ccccc31)N=C(c1ccc(-c3ccccc3)cc1)CS2,?,·,·,?,-24%,7.1µM*
Cc1ccc(NC(=O)c2sc(Cl)nc2C)c(C)c1,?,1%,2%,23%,11µM*,-1%
CCc1cccc(C)c1NC(=O)COC(=O)c1c2c(nc3ccccc13)/C(=C\c1cccs1)CCC2,-22%,?,-3%,-23%,-16%,1.1µM*
COc1cc2c(C#CCCO)c(-c3ccsc3)oc(=O)c2cc1OC,?,·,·,-28%,-10%,10µM*
Cc1cccn2c(=O)c3cc(C#N)c(=NC(=O)c4ccco4)n(Cc4ccco4)c3nc12,-10%,-2%[46.1 µM],-6%[46.1 µM],-20%,-6%,?
C[C@H]1[C@H](C)CC[C@]2(C(=O)O)CC[C@]3(C)C(=CC[C@@H]4[C@@]5(C)C[C@@H](O)[C@H](O)C(C)(C)[C@@H]5CC[C@]43C)[C@H]12,13µM*,7%,1%,0%,?,0%[8.37 µM]
Nc1c(C(=O)c2ccccc2)sc(Nc2ccccc2)c1S(=O)(=O)c1ccccc1,·,?,?,23%,·,14µM*
COc1cc(NC(=O)c2cccs2)c(C(=O)OCC(=O)c2cc(C)n(-c3ccc(F)cc3)c2C)cc1OC,-6%,?,?,?,-1%,-14%
O=[N+]([O-])c1ccc(N2CCN(S(=O)(=O)Cc3ccccc3)CC2)cc1N1CCOCC1,-29%,?,13µM*,?,-14%,-7%
COC(=O)C1CN(C#N)N(c2ccc(Cl)cc2)C12c1ccccc1-c1ccccc12 (configuration not stated),?,?,11µM*,3.5µM*,?,4µM*
CCN1C(=NCCCCO)N[C@@H](CCc2ccccc2)[C@H](C(=O)OC)[C@H]1C,·,9%[14.2 µM],?,·,·,·
Cc1ccc(N(C(=O)c2sc(C)nc2C)C(C(=O)NCc2ccco2)c2ccccc2)cc1 (configuration not stated),-16%,?,7.3µM*,·,i,-10%
Cc1cc(=O)oc2c3c(cc(OCC(=O)NCc4cccnc4)c12)OC(C)(C)CC3,-5%,·,·,-22%,-1%,?
O/N=C(/CBr)c1ccc2ccccc2c1,-13%,·,·,·,i,·
Cc1cc(C(C)(C)C)cc(C)c1CC1=NCCN1,-8%,7.9µM*,?,-21%,-3%,-8%[8.37 µM]
COc1ccc(N=C2NC(=O)/C(=C\C=C\c3ccccc3)S2)cc1,-10%,-2%[46.1 µM],?,-5%,0%,-25%
Cc1coc2c1C(=O)C(=O)c1c-2ccc2c1CCCC2(C)C,11µM*!,·,·,-20%,10µM*!,?
O=C(CSc1nc2ccccc2s1)CSc1nc2ccccc2s1,-3%,-25%,6%,·,-1%,13%
O=C(N/N=C/c1ccccn1)c1cccc([N+](=O)[O-])c1,-10%,?,-20%,-2%,-6%,-9%
O=C(c1ccncc1)c1ccc(N2CCN(C3CC(=O)N(Cc4ccccc4)C3=O)CC2)cc1 (configuration not stated),?,?,?,16µM*,·,?
Cc1onc(-c2ccccc2)c1C(=O)c1c[nH]c(C(=O)NCc2ccncc2)c1,-4%,-22%[46.1 µM],18%,?,-2%,?
COc1ccc(C(=O)C[n+]2ccc(Cl)c3ccc(Cl)cc32)cc1,-12%,·,·,·,27%,·
CNc1ccc(Br)cc(C(=O)/C=C/c2cccc(Cl)c2Cl)c1=O,·,·,·,20µM*,·,?
O=c1c2c([nH]n1-c1ccccc1)C[C@@H](C1CCCCC1)O[C@H]2c1ccc(F)cc1,0%,·,·,33%,24%,·
CCOC(=O)c1c(CN2CCOCC2)n(-c2ccccc2)c2cc(Br)c(OC)cc12,·,?,9.2µM*,-27%,·,?
SMILES,VACV Venus inh,Marburg entry inh,Lassa entry inh,FMDV inh,Vaccinia mCherry,HCV inh
C=CCc1cccc(/C=N\n2cnnc2)c1O,·,38%,·,·,·,·
COc1ccc(/C=N/NC(=O)c2cccnc2)cc1CN1CCc2cc(OC)c(OC)cc2C1C (configuration not stated),0%,-13%[46.1 µM],13%,3%,6%,-15%
COc1cccc(NC(=O)c2ccc3c(c2)N(C)CCS3)c1,-23%,·,·,12%,?,10µM*
Cc1cccc(C)c1NC(=O)N1CCC(C(=O)c2ccc(F)cc2)CC1,2%,-1%[46.1 µM],4%[46.1 µM],-4%,-18%,8%
CO[C@H]1[C@H](NC(=O)c2cccs2)c2ccccc2C12CCN(Cc1cccn1-c1cccnc1)CC2,-4%,·,·,-8%,-9%,·
Cc1noc2ncnc(NCCc3ccccc3)c12,?,·,-17%[46.1 µM],?,-29%,·
Cc1nn(-c2ccccc2)c(N2CCCC2)c1/C=N/NC(=O)c1cc(-c2ccccn2)nc2ccccc12,-27%,?,?,-7%,-4%,4µM*
CC(C)N(C(=O)CCl)c1ccccc1,?,·,·,?,-25%,10µM*
O=C(COc1cccc(C(F)(F)F)c1)NNC(=O)c1ccc(=O)[nH]c1,·,·,·,-12%,·,11%
O=C(NCCc1ccccc1)C(=O)NCC1CCCN1S(=O)(=O)c1ccccc1 (configuration not stated),?,11µM*,?,-19%,?,?
Cc1ccc(-c2cc3nn(-c4ccccc4)c(N)c3c(=O)o2)cc1,·,-26%,12%,-28%,·,10µM*
CC(=O)c1cccc(-n2c(=O)c3c4c(sc3n(CC(=O)c3ccc(Cl)cc3)c2=O)CN(C(C)=O)CC4)c1,2%,?,·,4%,-4%,·
c1ccc2c(-c3cncc4ccccc34)cncc2c1,-9%,13µM*,?,-15%,-27%,8%
Cc1nn(-c2nnc(NC3CCCCC3)nn2)c(C)c1Br,-19%,3.5µM*,?,11%,-22%,-2%
Cc1nc(C(C)NC2CCN(c3cccc(NC(=O)c4ccncc4)c3)CC2)cs1 (configuration not stated),-6%,·,·,11%,-10%,·
O=C(c1cccc(F)c1)N1CCC2(CC1)CN(c1ncccn1)C2,·,·,·,-11%,·,·
Cc1cc(C)c2nc(NCCCNC(=S)NCCCN(C)C)c(C#N)cc2c1,·,·,·,?,·,11µM*
c1ccc(Nc2nc(N3CCOCC3)nc(N3CCOCC3)n2)cc1,?,?,-14%,?,·,?
Cc1nc2ccc(NS(=O)(=O)c3c(C)c(C)cc(C)c3C)cc2s1,?,?,?,11%,?,16µM*
